{"source": "PubChem BioAssay (NCI)", "note": "This is part of a sample that, as a whole, favours compounds with a hit. Of some 83,000 tested, about 20% had one in any assay.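 Interpretation: 100, growth as untreated; towards 0, rising growth inhibition; 0, no net growth; 0 to -100, cell death. Compounds scoring below 10 were considered active.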 Unmarked numbers belong to inactive results. Calls of active or inactive are those of the source."}
{"system": "HL-60(TB) leukemia", "assay": "NCI-60 one-dose screen, 48 h (100 = growth as untreated, 0 = no growth, -100 = all killed)", "conditions": "10 µM unless noted"}
{"smiles": "CCCCCCCCCCCCCCCCCC(=O)Nc1ccc(OC)cc1", "growth": "90.3%"}
{"smiles": "Cc1ccc(Nc2nnc(-c3c[nH]c4ccccc34)o2)c(C)c1", "growth": "1.4% (active)"}
{"smiles": "CCCCCCCS(=O)(=O)N1CCCC(C(=O)Nc2nc3ccc(NC(=O)c4ccc(F)c(OC)c4F)cc3s2)C1", "note": "(stereo unspecified)", "growth": "66.7%"}
{"smiles": "COc1ccc(/C=C/C(=O)c2ccc(S(=O)(=O)NCCNc3nc(Nc4ccc(F)cc4)nc(N(C)C)n3)cc2)cc1", "growth": "17.2%"}
{"smiles": "N#Cc1ccc(-c2nn(-c3ccc(C(=O)O)cc3)cc2CNc2ccc(Cl)cc2)cc1", "growth": "87.8%"}
{"smiles": "COC(=O)c1cc(C(C)=O)n2c3ccccc3c3ccccc3c12", "growth": "101%"}
{"smiles": "C/C(=N\\N=C\\c1cc([N+](=O)[O-])ccc1Cl)c1ccc2c(c1)Nc1ccccc1S2", "growth": "84.6%"}
{"smiles": "COc1ccc2c(c1)C(Sc1ccc(Br)cc1)c1c(nc(N)c(C#N)c1N)O2", "note": "(stereo unspecified)", "growth": "78%"}
{"smiles": "COc1ccc(NC(=O)Nc2nc3ccc([N+](=O)[O-])cc3s2)cc1", "growth": "2.05% (active)"}
{"smiles": "CCCCn1c(O)c(N=Nc2nc(-c3cc4ccccc4oc3=O)cs2)c2cc(Br)ccc21", "growth": "101%"}
{"smiles": "COc1ccccc1/C=C/c1cccc(NC(=S)NCCCCN(C)C)c1", "growth": "-41.7% (active)"}
{"smiles": "COc1ccc(C2=NN(c3ccccc3)C(c3ccc(OC)c(OCc4ccccc4)c3)C2)cc1OC", "note": "(stereo unspecified)", "growth": "100%"}
{"smiles": "COc1ccc2c(c1)C(=O)N(C)C2C1c2c(cc3c(c2OC)OCO3)CCN1C", "note": "(stereo unspecified)", "growth": "-6.5% (active)"}
{"smiles": "CC(C)C[C@H](NC(=O)CNC(=O)C[C@H]1O[C@@H]2OC3(C)CC[C@H]4[C@H](C)CC[C@@H]([C@H]1C)[C@@]24O3)B(O)O", "growth": "3.8% (active)"}
{"smiles": "COc1ccc(C(=O)/C=C/c2ccc(Oc3nc(Nc4ccc(F)cc4)nc(N(C)C)n3)c(OC)c2)cc1", "growth": "48.1%"}
{"smiles": "O=C(NN1C(=O)/C(=C/C=C/c2ccc([N+](=O)[O-])o2)SC1=S)c1ccccc1O", "growth": "-0.846% (active)"}
{"smiles": "O=C(N/N=C/c1ccc(-c2cccc([N+](=O)[O-])c2)o1)c1[nH]c2ccc(Br)cc2c1-c1ccccc1", "growth": "-36.5% (active)"}
{"smiles": "CC(C)(C)OC(=O)N1C/C(=C\\c2ccc(F)cc2)C(=O)/C(=C/c2ccc(F)cc2)C1", "growth": "-6.78% (active)"}
{"smiles": "O=[N+]([O-])c1ccc(/C=C/c2nc3ccccc3n3c(=S)[nH]nc23)cc1", "growth": "79.1%"}
{"smiles": "O=C1NC(=S)S/C1=C\\c1cn(-c2ccccc2)nc1-c1ccc([N+](=O)[O-])cc1", "growth": "9.92% (active)"}
{"smiles": "C=C1CCC2C3(C)COC(c4c(F)cccc4F)OC3CCC2(C)C1C/C=C1/C(=O)OCC1O", "note": "(stereo unspecified)", "growth": "6.75% (active)"}
{"smiles": "Cn1cc(-c2cc3nc(-c4cn(C)c5ncccc45)cc(N)n3n2)c2ccccc21", "growth": "-44.8% (active)"}
{"smiles": "N#Cc1c(Cl)nc(SCc2ccc(F)cc2)nc1-c1ccc(F)cc1", "growth": "50.2%"}
{"smiles": "C=C1CCC2C3(C)COC(c4ccc(F)cc4)OC3CCC2(C)C1C/C=C1/C(=O)OCC1O", "note": "(stereo unspecified)", "growth": "0.0909% (active)"}
{"smiles": "COc1cc(C2CC(c3cc(OC)c(OC)c(OC)c3)=Nc3c(N)nc(N)nc3N2)ccc1Oc1nc(NCCO)nc(N2CCOCC2)n1", "note": "(stereo unspecified)", "growth": "91.9%"}
{"smiles": "Clc1ccc(Nc2nnc(-c3c[nH]c4ccccc34)o2)cc1", "growth": "43.4%"}
{"smiles": "S=C(NCCc1ccccc1)Nc1ccc(OCc2nc3ccc(Cl)cc3[nH]2)cc1", "growth": "11.6%"}
{"smiles": "CN(C)c1ccc(/C=C/c2nc3ccccc3c(=O)n2CC(=O)Nc2ccccc2)cc1", "growth": "91.8%"}
{"smiles": "CCOC(=O)c1c(CSc2ccccc2)n(C)c2cc(CN(C)C)c(O)c(CN(C)C)c12", "growth": "52.2%"}
{"smiles": "CCN1C(=O)/C(=N\\N=C(/C)c2ccc3c(c2)Nc2ccccc2S3)c2cc(Cl)ccc21", "growth": "75.2%"}
{"smiles": "Cc1nc(N)ncc1-c1ccc2ncnc(N3CCc4cc(F)c(Cl)cc43)c2c1", "growth": "46.6%"}
{"smiles": "CN(C(=O)c1ccc(C(F)(F)F)cc1C(F)(F)F)c1sc2c(c1C#N)CCC(=O)C2", "growth": "55.3%"}
{"smiles": "O=C(CSc1nnc(-c2ccc3nc(-c4ccccc4)[nH]c3c2)o1)Nc1ccc(Br)cc1", "growth": "51.3%"}
{"smiles": "O=C(Cc1ccc2c(c1)CN(C1CCC(=O)NC1=O)C2=O)NCCc1ccccc1", "note": "(stereo unspecified)", "growth": "-19.2% (active)"}
{"smiles": "Cc1ccc(-c2cc(-c3cc4ccccc4nc3Cl)[nH]c(=S)n2)cc1", "growth": "11.6%"}
{"smiles": "Clc1ccc(-c2nc3c4c(-c5ccccc5)c(-c5ccccc5)n(Cc5ccccc5)c4ncn3n2)cc1", "growth": "-27.7% (active)"}
